Reference: PubChem BioAssay (Tox21)
Unmarked numbers belong to inactive results. Records with an inconclusive call do not appear. A call without a number means that no potency is given here. Calls of active or inactive are those of the source. Unless noted, calls come from the whole dose curve.

Experiments:
[1] = qHTS assay to identify small molecule agonists of the sonic hedgehog signaling (Shh) pathway (AID 1259368);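 note: NIH/3T3-derived 3T3Gli1-Luc cells carrying a stable Gli1-driven firefly luciferase reporter; series mostly up to about 92 µM; nearly all actives have a fitted effect of over 15% in size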
Summary of the method: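 NIH/3T3-derived 3T3Gli1-Luc cells with stably integrated Gli1-driven firefly luciferase, 2,000 cells/well, compounds added after 4 hr. Incubated 24 hr at 37C, 5% CO2; luminescence read after 30 min with luciferase reagent at room temperature.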

[2] = qHTS assay to identify small molecule antagonists of the sonic hedgehog signaling (Shh) pathway (AID 1259369); note: nearly all actives have a fitted effect of over 45% in size; note: potency is the fitted concentration of half-maximal effect
Summary of the method: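 NIH/3T3-derived Gli1-Luc reporter cells plated 4 h, dosed with compound, then stimulated with conditioned medium for 24 h at 37 C. Firefly luciferase luminescence read after 30 min with detection reagent at room temperature.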

[3] = biological target: Estrogen receptor beta (Homo sapiens) (UniProt Q92731); assay: qHTS assay to identify small molecule agonists of the estrogen receptor beta (ER-beta) signaling pathway (AID 1259377; active = well fitted activation curve with a large enough effect in the signal ratio in the repeat runs, not every such curve was filed as active; the % refers to the signal ratio)
Summary of the method: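 Agonist mode cell assay in GripTite HEK293T cells expressing an ER-beta fusion that drives beta-lactamase from an Upstream Activator Sequence; 16 hr compound exposure at 37C, then 2 h LiveBLAzer B/G FRET substrate at room temperature, fluorescence read-out.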

[4] = biological target: Estrogen receptor beta (Homo sapiens) (UniProt Q92731); assay: qHTS assay to identify small molecule antagonists of the estrogen receptor beta (ER-beta) signaling pathway (AID 1259378; active = well fitted inhibition curve with a large enough effect in the signal ratio in the repeat runs, not every such curve was filed as active; the % refers to the signal ratio; note: potency is the fitted concentration of half-maximal effect)
Summary of the method: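 ER-beta-UAS-bla HEK293T cells in 2% charcoal-stripped FBS medium treated with compound plus 1nM final 17-beta-estradiol for 16 hr at 37C. Beta-lactamase reporter read by FRET substrate fluorescence after 2 hours at room temperature.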

[5] = qHTS assay to identify small molecule agonists of the androgen receptor (AR) signaling pathway in the presence of an antagonist - cell viability counter screen (AID 1259379; active = well fitted curve in the direction sought with a large enough effect in the repeat runs; an effect the other way counts as inactive or inconclusive;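 note: MDA-kb2 human breast cancer cells carrying an MMTV luciferase reporter; series mostly up to about 92 µM; nearly all actives have a fitted effect of over 25% in size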)
Summary of the method: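 MDA-kb2 cells (MMTV-luciferase, AR/GR), 3,000/well, 5 h attachment, then 3.0 µM nilutamide (final) and compounds at 15 concentrations. Viability by CellTiter-Fluor fluorescence after 16 h at 37 °C, 0% CO2, in the reporter wells.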

[6] = qHTS assay to identify small molecule antagonists of the estrogen receptor beta (ER-beta) signaling pathway - cell viability counter screen (AID 1259382; active = well fitted curve in the direction sought with a large enough effect in the repeat runs; an effect the other way counts as inactive or inconclusive; note: nearly all actives have a fitted effect of over 55% in size; note: potency is the fitted concentration of half-maximal effect; for activity change, negative = cytotoxicity: series mostly up to about 92 µM)
Summary of the method: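 ER-beta-UAS-bla HEK293T cells in 2% charcoal-stripped FBS medium, treated with compound plus 1 nM 17-beta-estradiol for 16 h at 37C. Viability read by CellTiter-Glo luminescence after 30 min at room temperature in the same wells.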

[7] = biological target: Estrogen receptor (Homo sapiens) (UniProt P03372); assay: qHTS assay to identify small molecule agonists of the estrogen receptor alpha (ER-alpha) signaling pathway in the presence of an antagonist (AID 1259383); note: top concentration of the series differs between compounds; nearly all actives have a fitted effect of over 15% in size
Summary of the method: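 VM7Luc4E2 cells express endogenous full-length ER-alpha with an ERE-luciferase reporter and were hormone-deprived for 5 days. Compounds at 15 concentrations were added with 10.0nM ICI-182,780 for 22hr at 37C. Luminescence was read with ONE-Glo.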

[8] = qHTS assay to identify small molecule agonists or antagonists of the thyroid stimulating hormone receptor (TSHR) signaling pathway - wild type cell line counter screen (AID 1259384)
Summary of the method: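 Wild-type Hek293 cells, 800/well, 18 h at 37C, then compound with Ro20-1724 for 30 min RT. cAMP by HTRF (cAMP-d2/anti-cAMP cryptate), 1 h RT, fluorescence read. 15 concentrations, triplicates.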

[9] = qHTS assay to identify small molecule agonists of the estrogen receptor beta (ER-beta) signaling pathway - cell viability counter screen (AID 1259380; active = well fitted curve in the direction sought with a large enough effect in the repeat runs; an effect the other way counts as inactive or inconclusive; note: nearly all actives have a fitted effect of over 30% in size)
Summary of the method: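 ER-beta-UAS-bla HEK293T cells in medium with 2% charcoal-stripped FBS, pre-incubated 6 hr, then treated 16 hr at 37C. Cytotoxicity read in the same wells by CellTiter-Glo luminescence after 30 min at room temperature.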

[10] = biological target: Androgen receptor (Homo sapiens) (UniProt P10275); assay: qHTS assay to identify small molecule agonists of the androgen receptor (AR) signaling pathway in the presence of an antagonist (AID 1259381); note: nearly all actives have a fitted effect of over 15% in size; note: potency is the fitted concentration of half-maximal effect
Summary of the method: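 MDA-kb2 cells carrying MMTV-luciferase (AR/GR responsive), 3,000 cells/well, co-treated with 3.0 uM nilutamide final. Compounds at 15 concentrations, 16 hr at 37C without CO2. Luciferase luminescence read after 30 min with ONE-Glo.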

Chain of Estrogen receptor (Homo sapiens) (P03372 whole entry, looked up): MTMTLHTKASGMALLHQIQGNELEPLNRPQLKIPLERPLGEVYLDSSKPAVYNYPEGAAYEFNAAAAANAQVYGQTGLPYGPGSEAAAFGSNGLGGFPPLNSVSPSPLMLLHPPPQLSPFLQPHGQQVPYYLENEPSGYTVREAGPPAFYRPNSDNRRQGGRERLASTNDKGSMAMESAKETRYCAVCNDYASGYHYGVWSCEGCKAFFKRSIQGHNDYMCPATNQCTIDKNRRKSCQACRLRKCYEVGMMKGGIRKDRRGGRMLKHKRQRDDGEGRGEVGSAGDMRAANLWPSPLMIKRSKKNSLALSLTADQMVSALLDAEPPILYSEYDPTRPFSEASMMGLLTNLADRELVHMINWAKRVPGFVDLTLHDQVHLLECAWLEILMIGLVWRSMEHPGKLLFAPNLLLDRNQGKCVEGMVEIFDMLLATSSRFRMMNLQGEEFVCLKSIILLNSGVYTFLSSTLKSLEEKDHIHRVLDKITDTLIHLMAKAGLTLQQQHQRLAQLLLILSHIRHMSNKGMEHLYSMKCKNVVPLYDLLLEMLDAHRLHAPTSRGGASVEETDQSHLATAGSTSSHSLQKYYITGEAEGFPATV
Chain of Androgen receptor (Homo sapiens) (P10275 whole entry, looked up): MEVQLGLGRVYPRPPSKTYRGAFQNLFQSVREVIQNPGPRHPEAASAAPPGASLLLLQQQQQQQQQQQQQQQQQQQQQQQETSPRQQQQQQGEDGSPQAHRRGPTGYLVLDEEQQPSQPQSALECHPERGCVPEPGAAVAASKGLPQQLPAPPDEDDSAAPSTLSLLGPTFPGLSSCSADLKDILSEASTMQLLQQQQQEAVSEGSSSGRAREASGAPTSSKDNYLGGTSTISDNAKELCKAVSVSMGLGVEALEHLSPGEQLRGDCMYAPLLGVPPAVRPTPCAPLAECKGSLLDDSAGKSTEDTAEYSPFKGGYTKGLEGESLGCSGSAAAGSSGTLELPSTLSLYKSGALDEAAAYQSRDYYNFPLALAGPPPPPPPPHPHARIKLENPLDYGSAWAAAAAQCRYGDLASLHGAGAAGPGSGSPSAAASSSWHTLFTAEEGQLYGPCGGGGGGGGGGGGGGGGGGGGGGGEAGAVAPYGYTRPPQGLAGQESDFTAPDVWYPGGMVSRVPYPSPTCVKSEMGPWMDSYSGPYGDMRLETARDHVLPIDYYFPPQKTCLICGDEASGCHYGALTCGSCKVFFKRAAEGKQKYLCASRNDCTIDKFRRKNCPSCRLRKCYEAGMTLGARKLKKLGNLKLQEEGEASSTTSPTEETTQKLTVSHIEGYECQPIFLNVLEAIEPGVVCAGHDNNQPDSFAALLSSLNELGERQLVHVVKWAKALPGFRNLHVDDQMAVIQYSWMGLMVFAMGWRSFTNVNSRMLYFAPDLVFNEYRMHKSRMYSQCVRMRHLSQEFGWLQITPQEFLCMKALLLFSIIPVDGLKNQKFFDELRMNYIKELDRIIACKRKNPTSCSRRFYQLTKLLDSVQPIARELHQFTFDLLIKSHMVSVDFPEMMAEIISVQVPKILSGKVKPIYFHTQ
Chain of Estrogen receptor beta (Homo sapiens) (Q92731 whole entry, looked up, the tested form may be a part): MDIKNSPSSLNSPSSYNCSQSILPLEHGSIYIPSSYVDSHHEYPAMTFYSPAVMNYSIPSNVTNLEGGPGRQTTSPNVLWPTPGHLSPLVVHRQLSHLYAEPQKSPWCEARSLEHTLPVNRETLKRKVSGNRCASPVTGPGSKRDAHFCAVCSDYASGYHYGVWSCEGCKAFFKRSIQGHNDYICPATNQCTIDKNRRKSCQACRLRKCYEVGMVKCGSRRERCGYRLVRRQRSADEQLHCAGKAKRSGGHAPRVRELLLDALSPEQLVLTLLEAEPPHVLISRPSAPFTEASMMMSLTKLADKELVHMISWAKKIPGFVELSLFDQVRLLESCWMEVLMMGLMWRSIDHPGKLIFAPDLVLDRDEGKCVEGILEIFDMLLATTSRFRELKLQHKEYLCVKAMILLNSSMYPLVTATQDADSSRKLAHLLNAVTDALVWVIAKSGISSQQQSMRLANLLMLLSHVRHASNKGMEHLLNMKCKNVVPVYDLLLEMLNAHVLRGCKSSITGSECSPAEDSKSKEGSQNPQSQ

SMILES: CC(C)(C)c1ccc(CCC=O)cc1
- Potency [1]: inactive
- Potency [2]: inactive
- Potency [3]: inactive
- Potency [4]: inactive
- Potency [5]: inactive
- Potency [6]: inactive
- Potency [7]: inactive

SMILES: O=C(OCCOCCOCCOC(=O)c1ccccc1)c1ccccc1
- Potency [1]: inactive
- Potency [2]: inactive
- Potency [3]: inactive
- Potency [4]: inactive
- Potency [5]: inactive
- Potency [6]: inactive
- Potency [7]: inactive

SMILES: CC(=O)Nc1cccc(N)c1
- Potency [1]: inactive
- Potency [2]: inactive
- Potency [3]: inactive
- Potency [4]: inactive
- Potency [5]: inactive
- Potency [6]: inactive
- Potency [7]: inactive
- outcome [8]: inactive

SMILES: Cc1ccc(Cl)c(OCC(O)CNC(C)(C)C)c1 (stereo not given)
- Potency [1]: inactive
- Potency [2]: inactive
- Potency [3]: inactive
- Potency [4]: inactive
- Potency [5]: inactive
- Potency [6]: inactive
- Potency [7]: inactive

SMILES: Sc1nc(S)nc(S)n1
- Potency [1]: inactive
- Potency [2]: inactive
- Potency [3]: inactive
- Potency [4]: inactive
- Potency [5]: inactive
- Potency [9]: inactive
- Potency [6]: inactive
- outcome [8]: inactive

SMILES: Clc1cccc(C(c2ccc3nc[nH]c3c2)n2ccnc2)c1 (stereo not given)
- Potency [1]: inactive
- Potency [2]: inactive
- Potency [3]: inactive
- Potency [4]: inactive
- Potency [5]: inactive
- Potency [10]: inactive
- Potency [6]: inactive
- Potency [7]: inactive

SMILES: CC(=O)Nc1ccn(C2COC(COC(=O)c3ccccc3)O2)c(=O)n1 (stereo not given)
- Potency [1]: inactive
- Potency [2]: inactive
- Potency [3]: inactive
- Potency [4]: inactive
- Potency [5]: inactive
- Potency [9]: inactive
- Potency [6]: inactive
- outcome [8]: inactive

SMILES: COC=O
- activity change [1]: -3.86% [at 8.39 µM, hits give high values]
- activity change, negative = inhibition [2]: 0% [at 8.39 µM]
- activation [3]: 8.91% [at 8.39 µM]
- activity, negative = inhibition [4]: 1.13% [at 8.39 µM]
- activity change, negative = cytotoxicity [5]: 0.257% [at 8.39 µM]
- activity change, negative = cytotoxicity [6]: 10.9% [at 8.39 µM]
- activation [7]: 1.27% [at 8.39 µM]
- cAMP activity change [8]: -7.06% [at 8.39 µM]

SMILES: CC1(C)C(=O)NC(=O)N1CO
- Potency [1]: inactive
- Potency [2]: inactive
- Potency [3]: inactive
- Potency [4]: inactive
- Potency [5]: inactive
- Potency [6]: inactive
- Potency [7]: inactive
- outcome [8]: inactive

SMILES: CC(C)=CCC/C(C)=C/C=N/O
- Potency [1]: inactive
- Potency [2]: inactive
- Potency [3]: inactive
- Potency [4]: inactive
- Potency [5]: inactive
- Potency [7]: inactive
- outcome [8]: inactive

SMILES: O=C(Nc1ccccc1)c1cc([N+](=O)[O-])ccc1Cl
- Potency [1]: inactive
- Potency [2]: 21.7 µM (active)
- Potency [3]: inactive
- Potency [4]: 48.6 µM (active)
- Potency [5]: inactive
- Potency [10]: inactive
- Potency [6]: inactive
- Potency [7]: inactive
- outcome [8]: inactive

SMILES: C/C(=C\C(C)CC(C)CC(C)C)C1CC(=O)OC1=O (stereo not given)
- Potency [1]: inactive
- Potency [2]: inactive
- Potency [3]: inactive
- Potency [5]: inactive
- Potency [6]: inactive
- Potency [7]: inactive
- outcome [8]: inactive

SMILES: CCN(CC)CC(=O)OCC(=O)[C@@]1(O)CC[C@H]2[C@@H]3CCC4=CC(=O)CC[C@]4(C)[C@H]3[C@@H](O)C[C@@]21C
- Potency [1]: inactive
- Potency [2]: inactive
- Potency [3]: inactive
- Potency [5]: inactive
- Potency [9]: inactive
- Potency [10]: 0.211 µM (active)
- Potency [6]: inactive
- Potency [7]: inactive
- outcome [8]: inactive

SMILES: CCC(C)C1N=C(C)C(C)S1 (stereo not given)
- Potency [1]: inactive
- Potency [2]: inactive
- Potency [3]: inactive
- Potency [4]: inactive
- Potency [5]: inactive
- Potency [6]: inactive
- outcome [8]: inactive

SMILES: CCN(CCCCOC(=O)c1ccc(OC)c(OC)c1)C(C)Cc1ccc(OC)cc1 (stereo not given)
- Potency [1]: inactive
- Potency [2]: inactive
- Potency [4]: inactive
- Potency [5]: inactive
- Potency [6]: inactive
- Potency [7]: inactive

SMILES: Cc1cc(C)n(CO)n1
- Potency [1]: inactive
- Potency [2]: inactive
- Potency [5]: inactive
- Potency [9]: inactive
- Potency [6]: inactive
- Potency [7]: inactive
- outcome [8]: inactive

SMILES: CC1=C(C)C(=O)C(CCCCC#CCCCC#CCO)=C(C)C1=O
- Potency [1]: inactive
- Potency [2]: inactive
- Potency [4]: 21.1 µM (active)
- Potency [6]: 26.6 µM (active)
- Potency [7]: inactive
- outcome [8]: inactive

SMILES: C[C@H](N)C(=O)N[C@@H](C)C(=O)NC1[C@H]2CN(c3nc4c(cc3F)c(=O)c(C(=O)O)cn4-c3ccc(F)cc3F)C[C@@H]12 (stereo not given in full)
- Potency [1]: inactive
- Potency [2]: inactive
- Potency [5]: inactive
- Potency [9]: inactive
- Potency [10]: inactive
- Potency [6]: inactive
- Potency [7]: inactive

SMILES: Nc1ccc(-c2ccc(F)cc2)cc1
- Potency [1]: inactive
- Potency [2]: inactive
- Potency [5]: inactive
- Potency [9]: inactive
- Potency [6]: inactive
- Potency [7]: inactive
- outcome [8]: inactive

SMILES: O=C(O)CCc1nc2ccccc2[nH]1
- Potency [1]: inactive
- Potency [2]: inactive
- Potency [5]: inactive
- Potency [9]: inactive
- Potency [6]: inactive
- Potency [7]: inactive

SMILES: CCCCCCCCCCCCN1CCOCC1
- Potency [1]: inactive
- Potency [2]: inactive
- Potency [4]: inactive
- Potency [5]: inactive
- Potency [6]: inactive
- Potency [7]: inactive

SMILES: O=P(c1ccccc1)(c1ccccc1)c1ccccc1
- Potency [1]: inactive
- Potency [2]: inactive
- Potency [5]: inactive
- Potency [9]: inactive
- Potency [6]: inactive
- Potency [7]: inactive
- outcome [8]: inactive

SMILES: CCC(C(=O)O)c1ccc(N2Cc3ccccc3C2=O)cc1 (stereo not given)
- Potency [1]: inactive
- Potency [2]: inactive
- Potency [5]: inactive
- Potency [9]: inactive
- Potency [10]: inactive
- Potency [6]: inactive
- Potency [7]: inactive

SMILES: Nc1nc(Cl)nc2c1ncn2[C@H]1C[C@H](O)[C@@H](CO)O1
- Potency [1]: inactive
- Potency [2]: 0.383 µM (active)
- Potency [5]: inactive
- Potency [9]: inactive
- Potency [6]: inactive

SMILES: CC(CC(C#N)(c1ccccc1)C(C)C)N(C)C (stereo not given)
- Potency [1]: inactive
- Potency [2]: inactive
- Potency [5]: inactive
- Potency [9]: inactive
- Potency [10]: inactive
- Potency [6]: inactive
- Potency [7]: inactive
- outcome [8]: inactive
